Assay [1] can be described thus: AP1 Signaling Pathway (AID 357). Further: on the % scale 0 is the no-effect control and ±100 the full control effect. As to conditions: ME-180 AP-1-bla reporter, EGF-induced, beta-lactamase ratio, 5 h; at 7.69 µM (top of the series) unless noted. An outline of the steps:
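AP-1-bla ME-180 cells with beta-lactamase reporter under AP-1 response element, stimulated with EC50 EGF; compounds titrated, 5 hours at 37 degrees Celsius. CCF4 read at 460/530 nm ratio; positive and negative modulators judged by AC50.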

Assay [2] addresses Cytochrome P450 1A2 (Homo sapiens) (UniProt P05177). Description: p450-cyp1a2 (AID 410; calls by dose curve; further: potency means the concentration at half of the fitted maximal effect). An outline of the steps: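 20nM CYP1A2, 100uM Luciferin-ME (=Km), 100mM KPO4; cpd 10 min RT; +NADPH regen, 60 min RT; stop/detect 20 min; luminescence. Normalized to furafylline 57 uM = full inhibition.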
The nature of assay [3]: NFAT Signaling Pathway (AID 444).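 Further: carbachol stimulus at about its EC50 of 1 µM final; on the % scale 0 is the no-effect control and ±100 the full control effect.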 The note with it: Jurkat NFAT-bla M1, carbachol, beta-lactamase ratio, 5 h; at 7.69 µM (top of the series) unless noted. Summed up: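 Read-out: CCF4 FRET ratio (460 nm/530 nm) after 1 h RT dye loading, used for %activity and AC50 from titration series. Cells: Jurkat NFAT-β-lactamase/M1 line, treated with compound plus 1 uM carbachol for 5 h, 37 °C.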

Assay [4] in a line: Stat Signaling Pathway (AID 446).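 Further: ME-180 cervical cancer cells given 40 pM IL-6 alongside compound; SIE-controlled beta-lactamase reporter measured as 460/530 nm FRET emission ratio; on the % scale 0 is the no-effect control and ±100 the full control effect.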 As to conditions: ME-180 (cervical carcinoma) SIE beta-lactamase reporter, IL-6 stimulated, 5 h; at 7.69 µM (top of the series) unless noted. An outline of the steps: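 Normalization used AC90 stimulation (300 pM IL-6) and AC90 inhibition (125 nM pan-JAK inhibitor at 40 pM IL-6). The underlying signal is SIE-driven beta-lactamase in ME-180 cells after 5 h IL-6 exposure with compound.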

The target in assay [5] is 3',5'-cyclic-AMP phosphodiesterase 4B (Homo sapiens) (UniProt Q07343). As to the kind of experiment: qHTS Assay for Inhibitors of PDE-IV (AID 607; active means well fitted activation curve with a large enough effect in the main read-out, with a control signal flat, not every such curve was filed as active; further: % of control where 0% means no effect). An outline of the steps: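 HEK293 ACTOne cells with CNG channel (1000/well), endogenous PDE4; membrane potential dye, compounds up to 22.9 uM final. Fluorescence Ex 535/Em 590; RO 20-1724 (100 uM final) as reference.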
Background: qHTS replaces the single test concentration by a dilution series.

Results filed as inconclusive are left out. A number with no mark means an inactive call. The source made the active and inactive calls. Unless noted, the call rests on the fitted dose curve; in most records, active means well fitted curve in either direction with a large enough effect (not every such curve was filed as active); inconclusive means small, poorly fitted or top-dose-only effect, or another doubt; inactive means flat fitted curve, though single readings scatter.

Chain of Cytochrome P450 1A2 (Homo sapiens) (P05177 whole entry, looked up): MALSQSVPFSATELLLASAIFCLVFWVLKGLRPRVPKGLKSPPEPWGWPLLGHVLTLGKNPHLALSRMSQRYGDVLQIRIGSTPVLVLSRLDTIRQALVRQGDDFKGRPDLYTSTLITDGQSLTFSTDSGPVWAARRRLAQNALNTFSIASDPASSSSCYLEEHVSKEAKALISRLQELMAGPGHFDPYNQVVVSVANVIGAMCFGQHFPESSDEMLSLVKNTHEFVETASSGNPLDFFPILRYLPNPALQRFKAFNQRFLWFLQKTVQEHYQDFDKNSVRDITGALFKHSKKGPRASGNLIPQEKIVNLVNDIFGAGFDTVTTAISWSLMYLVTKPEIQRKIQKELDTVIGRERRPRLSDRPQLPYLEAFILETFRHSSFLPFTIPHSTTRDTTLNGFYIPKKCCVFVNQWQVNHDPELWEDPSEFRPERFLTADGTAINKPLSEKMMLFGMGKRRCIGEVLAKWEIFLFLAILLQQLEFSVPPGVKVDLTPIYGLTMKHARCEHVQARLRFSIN
Chain of 3',5'-cyclic-AMP phosphodiesterase 4B (Homo sapiens) (Q07343 whole entry, looked up): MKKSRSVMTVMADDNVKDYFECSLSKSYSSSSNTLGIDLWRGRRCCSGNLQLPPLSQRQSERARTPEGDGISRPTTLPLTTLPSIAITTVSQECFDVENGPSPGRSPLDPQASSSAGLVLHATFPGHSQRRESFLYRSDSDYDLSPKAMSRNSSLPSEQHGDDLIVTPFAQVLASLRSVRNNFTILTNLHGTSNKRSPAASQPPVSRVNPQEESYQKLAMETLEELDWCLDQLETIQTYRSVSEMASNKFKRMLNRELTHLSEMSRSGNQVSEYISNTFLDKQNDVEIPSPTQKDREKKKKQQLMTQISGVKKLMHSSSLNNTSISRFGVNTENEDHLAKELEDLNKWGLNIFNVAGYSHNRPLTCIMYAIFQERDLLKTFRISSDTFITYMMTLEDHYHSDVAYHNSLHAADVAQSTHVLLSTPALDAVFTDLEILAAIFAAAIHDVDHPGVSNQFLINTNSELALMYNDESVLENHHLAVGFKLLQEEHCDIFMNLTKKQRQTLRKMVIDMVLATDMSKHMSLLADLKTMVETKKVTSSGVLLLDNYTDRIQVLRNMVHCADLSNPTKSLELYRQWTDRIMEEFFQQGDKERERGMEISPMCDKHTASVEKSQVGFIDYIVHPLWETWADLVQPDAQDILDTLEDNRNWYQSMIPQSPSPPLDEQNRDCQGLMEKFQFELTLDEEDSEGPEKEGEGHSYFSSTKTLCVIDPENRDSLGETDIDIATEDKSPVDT

Take `c1ccc(CCN2CCCCCC2)nc1`: the values for the activity change, negative = inhibition in assay [1] and in assay [3] were -1.84% and -10.4%, respectively. Further, the Potency entry in assay [2] was “inactive”. In addition, the activity, negative = inhibition in assay [4] was 3.27%. The call in assay [5] was inactive.
Consider `CCN(CC)c1ncnc2c1ncn2[C@@H]1O[C@@H](COP(=O)(O)OP(=O)(O)C(Br)(Br)P(=O)(O)O)[C@H](O)[C@@H]1O`, for which the activity change, negative = inhibition is 6.32% [at 38 µM] in assay [1] and 8.54% [at 38 µM] in assay [3]. Besides, the Potency entry in assay [2] is “inactive”. Also, the activity, negative = inhibition in assay [4] is -1.38% [at 38 µM]. Further, the molecule was classed as inactive in assay [5].
On to `C[N+]1(C)CCc2cc3c(cc2[C@@H]1[C@@H]1OC(=O)c2c1ccc1c2OCO1)OCO3`, for which the activity change, negative = inhibition in assay [1] is -3.72% [at 38 µM]; in assay [3] it was -11.8% [at 38 µM]. Also, the Potency result in assay [2] is “inactive”. Moreover, in assay [4], the activity, negative = inhibition was 13.3% [at 38 µM]. Also, the call in assay [5] was inactive.
Take `C[C@@]12CC[C@H]3[C@@H](CCC4=C(O)C(=O)CC[C@]43C)[C@H]1CCC2=O`: the values for the activity change, negative = inhibition in assay [1] and in assay [3] were 4.24% [at 38 µM] and -1.14% [at 38 µM], respectively. Moreover, the Potency result in assay [2] was “inactive”. The activity, negative = inhibition in assay [4] was 14.9% [at 38 µM]. Besides, the molecule was classed as inactive in assay [5].
On to `C[C@@H]1Cc2cc3c(cc2C(c2ccc(N)cc2)=NN1)OCO3`, for which the activity change, negative = inhibition in assay [1] was -10.9% [at 38 µM]; in assay [3], -10.6% [at 38 µM]. The Potency in assay [2] was 5.01 µM (active). In assay [4], the activity, negative = inhibition is 13.7% [at 38 µM]. Moreover, in assay [5], the molecule was classed as inactive.
In the case of `CCn1cnc2c(Nc3cccc(Cl)c3)nc(N[C@@H]3CCCC[C@H]3N)nc21`, the figures for the activity change, negative = inhibition in assay [1] and in assay [3] were -111% [at 38 µM] (active) and -119% [at 38 µM] (active), respectively. The Potency in assay [2] was 15.8 µM (active). Further, the activity, negative = inhibition in assay [4] is -30.2% [at 38 µM] (active). The result in assay [5] was inactive.
Taken in the same sequence, the figures for `C[C@@H](O)CN(CCN(C[C@@H](C)O)C[C@@H](C)O)C[C@@H](C)O.O=[N+]([O-])O.[Cu]` were -0.101%, -2.32%, 5.01 µM (active), 2.41% and “inactive”.
Taken in the same sequence, the figures for `CCCN1CC[C@@H]2c3cc(O)ccc3CC[C@H]21` were -14.4% [at 38 µM], -28.7% [at 38 µM], “inactive”, -6.76% [at 38 µM] and “inactive”.
Taken in the same sequence, the figures for `O=C(O)CSCC(=O)O` were -1.42%, 2.38%, “inactive”, 7.17% and “inactive”.
On to `C[C@@H]1O[C@H]1P(=O)(O)O`, for which the results for the activity change, negative = inhibition in assay [1] and in assay [3] were 0.559% [at 38 µM] and 6.57% [at 38 µM], respectively. Also, in assay [2], the Potency result was “inactive”. For the same molecule, the activity, negative = inhibition in assay [4] is 22.2% [at 38 µM]. Also, in assay [5], the call was inactive.
As for `CC(=O)OCC1=C(C(=O)[O-])N2C(=O)[C@@H](NC(=O)CCC[C@@H](N)C(=O)[O-])[C@@H]2SC1.[Zn+2]`, the figures for the activity change, negative = inhibition in assay [1] and in assay [3] were 13.1% [at 38 µM] and 1.01% [at 38 µM], respectively. Also, the Potency result in assay [2] is “inactive”. Also, in assay [4], the activity, negative = inhibition was -13.9% [at 38 µM]. In addition, in assay [5], the molecule was classed as inactive.
For the molecule `Oc1ccc2c3c1O[C@@H]1c4[nH]c5c(c4C[C@@]4(O)[C@@H](C2)N(CC2CC2)CC[C@]314)C[C@]1(O)[C@@H]2Cc3ccc(O)c4c3[C@@]1(CCN2CC1CC1)[C@H]5O4`, the results for the activity change, negative = inhibition in assay [1] and in assay [3] were -1.65% [at 38 µM] and -8.04% [at 38 µM], respectively. The Potency entry in assay [2] was “inactive”. The activity, negative = inhibition in assay [4] was -12.2% [at 38 µM]. In assay [5], the molecule was classed as inactive.
On to `N[C@H](Cn1ccc(=O)[nH]c1=O)C(=O)O`, for which the activity change, negative = inhibition in assay [1] is -6.11% [at 38 µM]; in assay [3], -2.89% [at 38 µM]. In assay [2], the Potency entry is “inactive”. Further, in assay [4], the activity, negative = inhibition is 4.92% [at 38 µM]. For the same molecule, the molecule was classed as inactive in assay [5].
`CN1C[C@@H](CS(=O)(=O)N(C)C)C[C@H]2c3cccc4c3c(cn4C)C[C@@H]21`: the activity change, negative = inhibition in assay [1] was 2.96% [at 38 µM]; in assay [3] it was 4.13% [at 38 µM]. Moreover, the Potency in assay [2] was 25.1 µM (active). Besides, in assay [4], the activity, negative = inhibition was -10.8% [at 38 µM]. Also, the molecule was called inactive in assay [5].
Taken in the same sequence, the figures for `C#CCN[C@@H](C)Cc1ccccc1` were 1.81% [at 38 µM], 0.0477% [at 38 µM], 15.8 µM (active), -23.9% [at 38 µM] and “inactive”.
As to `C=CCN1CC[C@]23c4c5ccc(O)c4O[C@@H]2/C(=N/NC(=O)c2ccccc2)CC[C@@]3(O)[C@H]1C5`, the values for the activity change, negative = inhibition in assay [1] and in assay [3] were -2.73% [at 38 µM] and -2.19% [at 38 µM], respectively. For the same molecule, the Potency result in assay [2] was “inactive”. Also, the activity, negative = inhibition in assay [4] is -23.6% [at 38 µM]. Moreover, the molecule was classed as inactive in assay [5].
In the case of `N[C@H](Cn1oc(=O)[nH]c1=O)C(=O)O`, the activity change, negative = inhibition in assay [1] was 0.495% [at 38 µM]; in assay [3] it was -2.78% [at 38 µM]. Besides, the Potency result in assay [2] is “inactive”. Further, the activity, negative = inhibition in assay [4] is 6.66% [at 38 µM]. In addition, the molecule was classed as inactive in assay [5].

For the origin of these results see PubChem BioAssay (NCATS).
